TEAD-YAP inh – TEAD-YAP interaction inhibition, primary screen, TEAD-YAP interaction inhibitor project, luminescence, HEK-TIYL cells. TEAD-Gal4/YAP UAS-luciferase luminescence. inhibition, % at 9.12 µM. actives 1.4% (n = 640,000); in the data active = inhibition above about 32%
FBW7 act – FBW7 E3 ligase activators, primary screen, biochemical, AlphaScreen, human | AID 1259310, 2017 | actives 0.13% (n = 650,000) | F-box/WD repeat-containing protein 7 (Homo sapiens), Q969H0 | AlphaScreen FBW7–phospho-cyclin E peptide binding, activator screen | normalized activity (activation), % at 26.1 µM; in the data active = normalized activity above about 1.9%;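 note: purified mutant Fbw7 with reduced substrate affinity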
GPR151 activ – activators of human GPR151, primary screen, cell-based, PathHunter beta-arrestin, luminescence; G-protein coupled receptor 151 (Homo sapiens), Q8TDV0; PathHunter beta-arrestin GPR151 cells; activation, % at 11.2 µM; actives 1% (n = 650,000); AID 1508602, 2020; in the data active = activation above about 4.9%
MITF primary – MITF inhibitors, primary screen, biochemical, AlphaScreen, human | AlphaScreen MITF homodimerization, bead proximity signal | Microphthalmia-associated transcription factor (Homo sapiens), O75030 | actives 0.91% (n = 650,000) | inhibition, % at 2.6 µM; in the data active = inhibition above about 50%
Target sequence (O75030 whole entry, looked up): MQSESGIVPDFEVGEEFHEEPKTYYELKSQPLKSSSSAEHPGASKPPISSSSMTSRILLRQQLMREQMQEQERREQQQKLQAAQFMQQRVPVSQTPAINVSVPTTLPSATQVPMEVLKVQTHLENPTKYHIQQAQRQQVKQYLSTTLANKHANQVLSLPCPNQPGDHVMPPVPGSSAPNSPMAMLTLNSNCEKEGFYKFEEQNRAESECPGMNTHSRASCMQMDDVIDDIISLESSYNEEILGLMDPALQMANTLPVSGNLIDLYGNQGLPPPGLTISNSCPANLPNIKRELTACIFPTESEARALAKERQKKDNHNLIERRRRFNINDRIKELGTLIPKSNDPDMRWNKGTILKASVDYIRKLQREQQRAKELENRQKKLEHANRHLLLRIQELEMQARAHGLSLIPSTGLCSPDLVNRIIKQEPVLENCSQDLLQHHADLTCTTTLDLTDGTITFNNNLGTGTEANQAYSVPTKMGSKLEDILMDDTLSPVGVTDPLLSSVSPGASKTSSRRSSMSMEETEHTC
Each line names hits and unclear results; the compound was inactive in the other large screens. Shown are actives, neighbours in structure and some others; about 3.5% of the full set was active somewhere.

O=C(CN1CCN(C/C=C/c2ccccc2)CC1)NCCCc1ccccc1	none
Cc1ccc2nc(-c3ccc(F)cc3)cn2c1	TEAD-YAP inh 93
COc1cc(C(=O)Nc2ccc3c(c2)Nc2ccccc2CC3)cc(OC)c1OC	TEAD-YAP inh 62
C=CCn1c(SCc2ccc(OC(C)C)cc2)nc2sc3c(c2c1=O)CCCC3	none
Cc1cccc(C(=O)Nc2sc3c(c2C(N)=O)CCCC3)c1	TEAD-YAP inh 51.5
COc1cccc(C(=O)Nc2ccc(CC(=O)O)cc2)c1	TEAD-YAP inh 60
COc1cccc(Nc2c(-c3ccc(C)c(C)c3)c(=O)c2=O)c1	TEAD-YAP inh 48.8
Cc1c(CN2C(=O)c3cccc(N4CCN(C(=O)CC(C)(C)C)CC4)c3C2=O)cnn1C	none
COc1cccc2sc(Nc3nc(-c4ccccn4)cs3)nc12	TEAD-YAP inh 63.3
CCS(=O)(=O)N1CCN=C1SCc1cccc([N+](=O)[O-])c1	none
COc1cccc(OC)c1C(=O)Nc1c(C(N)=O)oc2ccccc12	none
O=C(Oc1cccc2ccccc12)N1CCN2C(=O)[C@@H]3CCCN3C(=O)[C@H]2C1	none
COc1ccc2c(c1)C=C/C(=C\c1cccc[n+]1C)N2C	TEAD-YAP inh 80
COc1ccc(CC(=O)N2CCC3(CC2)OCc2cc(Cl)ccc2O3)cc1OC	TEAD-YAP inh 61
COc1ccc(-c2nc(NCCN3CCOCC3)c3ncn(-c4ccsc4)c3n2)cn1	TEAD-YAP inh 35
CC[C@]1(O)CC2CN(CCc3c([nH]c4ccccc34)[C@@](C(=O)OC)(c3cc4c(cc3OC)N(C)[C@H]3[C@@](O)(C(=O)OC)[C@H](OC(C)=O)[C@]5(CC)C=CCN6CC[C@]43[C@@H]65)C2)C1 (stereo partly specified)	TEAD-YAP inh 59
CCOC(=O)c1ccc(NC(=O)c2ccc(Cc3ccc(C)cc3)o2)cc1	none
O=C1c2cccc3c(Cl)ccc(c23)C(=O)N1O	TEAD-YAP inh 45
O=[N+]([O-])c1ccc(S(=O)(=O)Nc2cccc3cc4ccccc4nc23)cc1	TEAD-YAP inh 80
CCOc1cc(C#N)c(NC(=O)c2cccs2)cc1OCC	TEAD-YAP inh 48
COc1ccc(-c2nc(NC(=O)CS(=O)(=O)c3ccc(F)cc3)sc2C)cc1	none
Cc1cc(S(=O)(=O)NCc2ccncc2)c(C)cc1Br	none
COc1cc(C(=O)N/N=C(\C)c2ccccc2)cc(OC)c1OC	TEAD-YAP inh 61
COc1ccccc1NC(=O)c1ccc([N+](=O)[O-])cc1Cl	none
Cc1[nH]n(-c2ccccc2)c(=O)c1/C=N/Nc1nnc(C)c(=O)[nH]1	MITF primary 101
COc1ccc(NC(=O)C2(C)CC3c4ccccc4C2c2ccccc23)cc1 (stereo unspecified)	FBW7 act 1.9
CCOc1cc(/C=C2/C(=N)N3N=C(CC(C)C)SC3=NC2=O)ccc1OCCOc1ccc(C)c(C)c1	none
O=C(O)c1ccc(N2C(=O)c3ccc(F)cc3C2=O)cc1	none
Cc1ccc2nc(C)c(C(=O)N3CC(C)CC(C)C3)n2c1 (stereo unspecified)	FBW7 act 2.1
O=C(Cc1ccc(F)cc1)Nc1c2c(nn1-c1ccccc1)CS(=O)C2 (stereo unspecified)	none
Cc1nnc(N/N=C/c2ccccc2)[nH]c1=O	none
COc1cc([N+](=O)[O-])ccc1N/C=C/C(=O)c1ccc(Cl)cc1	none
c1cc(-n2cnc3c(Nc4ccc5c(c4)OCO5)nc(N4CCC(N5CCOCC5)CC4)nc32)cs1	none
COc1cccc(/C=N/NC(=O)c2ccncc2)c1O	MITF primary 61
O=C(Nc1ccc2c(c1)oc1ccccc12)c1cc([N+](=O)[O-])ccc1Br	TEAD-YAP inh 32.9
Oc1c(C(Nc2cccc(Cl)c2)c2ccccn2)ccc2cccnc12 (stereo unspecified)	TEAD-YAP inh 62
NC1=NC2(CCCCCC2)n2c(nc3ccccc32)N1	TEAD-YAP inh 78
CC1(C2CCC3C4CCC5CC6(C/C(=N\O)C5(C)C4C(O)CC32C)OCCO6)OCCO1 (stereo unspecified)	none
c1ccc(-c2ccc(-c3nc(-c4ccccn4)no3)cc2)cc1	TEAD-YAP inh 95
O=C(CSc1ccc(Sc2ccc(SCC(=O)NC3CC3)cc2)cc1)NC1CC1	TEAD-YAP inh 34
O=C(NCc1cccc(C(F)(F)F)c1)c1ccnc(Nc2nccc3ccccc23)c1	none
CN(C)S(=O)(=O)c1cccc(COC(=O)c2ccc([N+](=O)[O-])s2)c1	none

From PubChem
